The source of these data is PubChem BioAssay (NCI).

Common to all, as to assay: NCI-60 one-dose screen, 48 h (100 = growth as untreated, 0 = no growth, -100 = all killed)
The test system of one assay is NCI-H23 lung. The following applies: 10 µM unless noted.
Another assay deals with NCI-H226 lung. The following applies: 10 µM unless noted.
The next assay has as its system NCI-H322M lung. The following applies: 10 µM unless noted.
The test system of a further assay is HOP-62 NSCLC. The following applies: 10 µM unless noted.
Another assay deals with NCI-H460 lung. The following applies: 10 µM unless noted.
For another assay, the system named is HOP-92 NSCLC. The following applies: 10 µM unless noted.
For a further assay, the system named is NCI-H522 lung. The following applies: 10 µM unless noted.
The subject of the next assay is A549/ATCC NSCLC. The following applies: 10 µM unless noted.
The subject of a further assay is 786-0 renal. The following applies: 10 µM unless noted.
In the next assay the test system is COLO 205 colon. The following applies: 10 µM unless noted.
Another assay deals with DU-145 prostate. The following applies: 10 µM unless noted.
For another assay, the system named is K-562 leukemia. The following applies: 10 µM unless noted.
In the next assay the test system is MALME-3M melanoma. The following applies: 10 µM unless noted.
Another assay deals with MDA-MB-231 breast. The following applies: 10 µM unless noted.
For the next assay, the system named is RXF 393 renal. The following applies: 10 µM unless noted.
Another assay deals with SF-268 CNS. The following applies: 10 µM unless noted.
In another assay the test system is SF-295 CNS. The following applies: 10 µM unless noted.
A further assay deals with SF-539 CNS. The following applies: 10 µM unless noted.
The next assay relates to UACC-257 melanoma. The following applies: 10 µM.
The subject of the next assay is M14 melanoma. The following applies: 10 µM unless noted.

About 83,000 compounds went through this panel and 20% of them were active in at least one assay; those are over-represented in the sample as a whole.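 Interpretation: 100, growth as untreated; towards 0, rising growth inhibition; 0, no net growth; 0 to -100, cell death. Compounds scoring below 10 were considered active.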 Values without a mark were called inactive. The source made the active and inactive calls.

On to `CC(C)CCN(CCCNc1c2c(nc3ccccc13)CCCC2)CCC(C)C`, for which the growth in the assay with NCI-H23 lung is 84.1%; in the assay on NCI-H226 lung, 102%; with NCI-H322M lung, 81.7%; with HOP-62 NSCLC, 102%; in the assay with NCI-H460 lung, 91%; with HOP-92 NSCLC, 42.4%. The growth with NCI-H522 lung is 103%; with A549/ATCC NSCLC, 94.1%; with 786-0 renal, 77.6%; in the assay on COLO 205 colon it was 61.7%; in the assay on DU-145 prostate, 86.3%; in the assay on K-562 leukemia it was 31.4%. The growth with MALME-3M melanoma was 84.9%; with MDA-MB-231 breast, 24.5%; with RXF 393 renal, 81.9%; in the assay with SF-268 CNS it was 89.4%; in the assay on SF-295 CNS, 80.1%; in the assay on SF-539 CNS, 88.2%. For the same molecule, the growth with UACC-257 melanoma is 94.5%; in the assay on M14 melanoma it was 35.9%.
Turning to `Cc1ccc(Nc2ncnc3c2sc2ncccc23)cc1`, the growth in the assay with NCI-H23 lung is 101%; in the assay with NCI-H226 lung it was 91.7%; with NCI-H322M lung, 95.9%; in the assay with HOP-62 NSCLC, 103%; with NCI-H460 lung it was 97.6%; with HOP-92 NSCLC it was 106%. In addition, the growth is 106% in the assay with NCI-H522 lung; 98.2% in the assay with A549/ATCC NSCLC; 101% in the assay with 786-0 renal; 107% in the assay on COLO 205 colon; 108% in the assay on DU-145 prostate; 53.8% with K-562 leukemia. In addition, the growth in the assay on MALME-3M melanoma is 107%; in the assay on MDA-MB-231 breast, 103%; with RXF 393 renal, 88.2%; in the assay with SF-268 CNS, 97.6%; in the assay with SF-295 CNS it was 110%; with SF-539 CNS, 100%. In addition, the growth in the assay on UACC-257 melanoma is 99.5%; in the assay with M14 melanoma, 101%.
For `COc1cc(/C=C/C(=O)c2ccc(NC(=O)CN3CCN(c4cc5c(cc4F)c(=O)c(C(=O)O)cn5C4CC4)CC3)cc2)cc(OC)c1OC`, the growth in the assay on NCI-H23 lung is -35.6% (active); in the assay with NCI-H226 lung, -9.81% (active); with NCI-H322M lung it was -7.05% (active); with HOP-62 NSCLC, 4.38% (active); in the assay with NCI-H460 lung, -20% (active); with HOP-92 NSCLC, -1.75% (active). Further, the growth in the assay with NCI-H522 lung is -71.5% (active); with A549/ATCC NSCLC, -19.2% (active); in the assay with 786-0 renal, -67.8% (active); in the assay on COLO 205 colon, -12.8% (active); in the assay on DU-145 prostate, 2.17% (active); in the assay with K-562 leukemia, 1.66% (active). Also, the growth with MALME-3M melanoma was 31.4%; in the assay on MDA-MB-231 breast, 27.6%; in the assay with RXF 393 renal, -87.6% (active); with SF-268 CNS it was -1.11% (active); in the assay on SF-295 CNS, -27.2% (active); in the assay on SF-539 CNS, -15.7% (active). For the same molecule, the growth in the assay with UACC-257 melanoma is 30.8%; with M14 melanoma, -14.1% (active).
For the molecule `CCCCCC(=O)OCc1ccccc1`, the growth with NCI-H23 lung is 102%; in the assay with NCI-H226 lung, 103%; in the assay with NCI-H322M lung it was 102%; in the assay with HOP-62 NSCLC, 97%; in the assay on NCI-H460 lung it was 109%; in the assay with HOP-92 NSCLC, 96.3%. The growth was 85.7% in the assay on NCI-H522 lung; 106% in the assay on A549/ATCC NSCLC; 96.9% in the assay with 786-0 renal; 106% with COLO 205 colon; 103% in the assay on DU-145 prostate; 84.9% in the assay with K-562 leukemia. Besides, the growth with MALME-3M melanoma was 85.9%; in the assay with MDA-MB-231 breast, 109%; in the assay with RXF 393 renal, 105%; with SF-268 CNS it was 97.2%; in the assay on SF-295 CNS, 99.8%; in the assay with SF-539 CNS it was 98.8%. The growth with UACC-257 melanoma is 96.8%; with M14 melanoma, 94.9%.
In the case of `CN(C)c1ccc(C2CC(c3ccccc3)=NN2/C=C2\SC(=O)NC2=O)cc1` (stereo not given), the growth is 88.7% in the assay with NCI-H23 lung; 90.4% in the assay with NCI-H226 lung; 87.4% in the assay with NCI-H322M lung; 94.5% in the assay with HOP-62 NSCLC; 67.2% in the assay on NCI-H460 lung; 91.5% in the assay on HOP-92 NSCLC. Further, the growth is 90% in the assay on NCI-H522 lung; 70.1% in the assay with A549/ATCC NSCLC; 90.5% in the assay with 786-0 renal; 110% with COLO 205 colon; 57.7% with DU-145 prostate; 100% with K-562 leukemia. Moreover, the growth with MALME-3M melanoma is 89%; in the assay with MDA-MB-231 breast, 93.3%; with RXF 393 renal, 96.5%; in the assay with SF-268 CNS, 90.9%; in the assay with SF-295 CNS, 98%; with SF-539 CNS it was 76%. Moreover, the growth in the assay on UACC-257 melanoma is 115%; in the assay with M14 melanoma it was 93.7%.
Turning to `CCCCCCC[C@@H](O)CC(=O)N[C@H](CCCCN)C(=O)N[C@H](Cc1c[nH]c2ccccc12)C(=O)NC(CCCCN)C(=O)N[C@H](CC(C)C)C(=O)N[C@H](Cc1ccccc1)C(=O)N[C@H](CCCCN)C(=O)N[C@H](CCCCN)C(=O)N[C@H](CC(C)C)C(=O)N1CCCC1C(=O)N[C@H](CCCCN)C(=O)N[C@H](Cc1ccccc1)C(=O)N[C@H](CC(C)C)C(=O)N[C@H](Cc1c[nH]cn1)C(=O)N[C@H](CC(C)C)C(=O)N[C@H](C)C(=O)N[C@H](CCCCN)C(=O)N[C@H](CCCCN)C(=O)N[C@H](Cc1ccccc1)C(=O)O` (stereo not given in full), the growth with NCI-H23 lung is -41.6% (active); in the assay on NCI-H226 lung it was -21.3% (active); with NCI-H322M lung, -71.9% (active); with HOP-62 NSCLC it was -59% (active); with NCI-H460 lung, -25.4% (active); in the assay on HOP-92 NSCLC, -54.4% (active). Besides, the growth with NCI-H522 lung was -48.8% (active); with A549/ATCC NSCLC, -47.3% (active); with 786-0 renal, -34.4% (active); in the assay with COLO 205 colon, -47.6% (active); in the assay with DU-145 prostate it was -77.2% (active); with K-562 leukemia, -33.3% (active). Further, the growth was -2.57% (active) in the assay with MALME-3M melanoma; -71.4% (active) in the assay on MDA-MB-231 breast; -39% (active) in the assay with RXF 393 renal; -54.2% (active) in the assay with SF-268 CNS; -60.8% (active) in the assay on SF-295 CNS; -30.8% (active) with SF-539 CNS. Moreover, the growth in the assay with UACC-257 melanoma was -64.9% (active); with M14 melanoma, -43.4% (active).
On to `COc1cc(OC)c(C(=O)/C=C/c2cccc(C#N)c2)c(OC)c1`, for which the growth is -7.14% (active) in the assay on NCI-H23 lung; 3.93% (active) in the assay on NCI-H226 lung; -1.49% (active) with NCI-H322M lung; -9.93% (active) in the assay with HOP-62 NSCLC; 0.36% (active) in the assay on NCI-H460 lung; -5.88% (active) in the assay on HOP-92 NSCLC. Further, the growth in the assay with NCI-H522 lung was -25.9% (active); in the assay with A549/ATCC NSCLC it was 2.27% (active); in the assay with 786-0 renal, 9.74% (active); in the assay on COLO 205 colon, -6.79% (active); in the assay with DU-145 prostate it was 15.3%; in the assay on K-562 leukemia, 13.7%. Besides, the growth was 35.4% with MALME-3M melanoma; 17.1% with MDA-MB-231 breast; -3.8% (active) in the assay on RXF 393 renal; 13.5% in the assay with SF-268 CNS; 1.75% (active) in the assay on SF-295 CNS; -7.41% (active) with SF-539 CNS. Also, the growth with UACC-257 melanoma is 32.2%; with M14 melanoma, 6.71% (active).
